# Measured values taken from PubChem BioAssay (Tox21).
# Unmarked numbers belong to inactive results. Results filed as inconclusive are left out. Entries that show only a call come without a potency. Activity calls are given as the source filed them. Unless noted, calls come from the whole dose curve; as a rule, active = well fitted curve in the direction sought with a large enough effect in the repeat runs; inconclusive = weak or mixed curves; inactive = no such curve, though single readings can be large; an effect the other way counts as inactive or inconclusive.
# Columns and labels:
# [1] = biological target: Thyrotropin-releasing hormone receptor (Homo sapiens) (UniProt P34981); assay: qHTS assay to identify small molecule agonists of the thyrotropin-releasing hormone receptor (TRHR) signaling pathway (AID 1346891; calls by dose curve; note: potency is the fitted concentration of half-maximal effect;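 for activation: HEK293 cells expressing TRHR with calcium dye readout; series mostly up to about 58 µM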)
# Sequence of Thyrotropin-releasing hormone receptor (Homo sapiens) (P34981 whole entry, looked up): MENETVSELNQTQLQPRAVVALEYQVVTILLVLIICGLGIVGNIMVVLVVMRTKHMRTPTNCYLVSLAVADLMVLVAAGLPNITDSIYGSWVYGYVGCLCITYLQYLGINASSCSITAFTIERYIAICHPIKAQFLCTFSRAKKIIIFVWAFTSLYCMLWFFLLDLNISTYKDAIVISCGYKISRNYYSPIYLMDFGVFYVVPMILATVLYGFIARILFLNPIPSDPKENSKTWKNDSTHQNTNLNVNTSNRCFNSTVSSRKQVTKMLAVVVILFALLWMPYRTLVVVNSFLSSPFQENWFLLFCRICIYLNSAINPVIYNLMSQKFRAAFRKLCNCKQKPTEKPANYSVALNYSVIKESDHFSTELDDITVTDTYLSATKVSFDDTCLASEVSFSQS
# Procedure, shortened: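 Agonist-mode calcium mobilisation screen: TRHR-transfected HEK293 cells cultured overnight (18 h), dye-loaded for 2 h at 37 °C, exposed to compounds, and monitored by fluorescence for 3 min.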
# [2] = Human pregnane X receptor (PXR) small molecule agonists, qHTS cell viability counter screen (AID 1346977); note: nearly all actives have a fitted effect of over 50% in size; note: potency is the fitted concentration of half-maximal effect
# Procedure, shortened: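 Measures live-cell protease fluorescence (CellTiter-Fluor) in PXR-Luc HepG2 cells treated 24hr with compounds at 37C. Cells had 5hr to attach before pin transfer of DMSO solutions.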
# [3] = Caspase-3/7 induction in HepG2 cells by small molecules, qHTS assay (AID 1346978); note: nearly all actives have a fitted effect of over 15% in size
# Procedure, shortened: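 Wild-type HepG2 cells (2,000/well) were settled 5 h at 37 C, 5% CO2, then exposed to compounds in DMSO for 17 h. Caspase-3/7 activity was read by luminescence 30 min after adding Caspase-Glo 3/7 reagent at room temperature.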
# [4] = Caspase-3/7 induction in CHO-K1 cells by small molecules, qHTS cell viability counter screen (AID 1346979); note: nearly all actives have a fitted effect of over 35% in size; note: potency is the fitted concentration of half-maximal effect
# Procedure, shortened: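 In the same wells as the caspase read, viability of compound-treated wild-type CHO-K1 cells was assessed using CellTiter-Fluor, added after 16hr at 37C and measured by fluorescence following 1hr further incubation.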
# [5] = Caspase-3/7 induction in CHO-K1 cells by small molecules, qHTS assay (AID 1346980); note: nearly all actives have a fitted effect of over 15% in size
# Procedure, shortened: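 Wild-type cells were seeded at 1,500 per well and settled 5 hr at 37 C, 5% CO2, then exposed to DMSO-dissolved compounds for 17 hr. Caspase-Glo 3/7 reagent was added, and luminescence was read after 30min at room temperature.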
# [6] = Caspase-3/7 induction in HepG2 cells by small molecules, qHTS cell viability counter screen (AID 1346981); note: nearly all actives have a fitted effect of over 30% in size; note: potency is the fitted concentration of half-maximal effect
# Procedure, shortened: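 In this quantitative HTS counter screen, compounds delivered in DMSO were left on unmodified HepG2 cells for 16 hr at 37 C. Viability was then determined fluorometrically with CellTiter-Fluor, in parallel with caspase-3/7 induction in the same wells.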
# [7] = biological target: Nuclear receptor subfamily 1 group I member 2 (Homo sapiens) (UniProt O75469); assay: Human pregnane X receptor (PXR) small molecule agonists, qHTS assay (AID 1346982); note: nearly all actives have a fitted effect of over 35% in size; note: potency is the fitted concentration of half-maximal effect
# Sequence of Nuclear receptor subfamily 1 group I member 2 (Homo sapiens) (O75469 whole entry, looked up): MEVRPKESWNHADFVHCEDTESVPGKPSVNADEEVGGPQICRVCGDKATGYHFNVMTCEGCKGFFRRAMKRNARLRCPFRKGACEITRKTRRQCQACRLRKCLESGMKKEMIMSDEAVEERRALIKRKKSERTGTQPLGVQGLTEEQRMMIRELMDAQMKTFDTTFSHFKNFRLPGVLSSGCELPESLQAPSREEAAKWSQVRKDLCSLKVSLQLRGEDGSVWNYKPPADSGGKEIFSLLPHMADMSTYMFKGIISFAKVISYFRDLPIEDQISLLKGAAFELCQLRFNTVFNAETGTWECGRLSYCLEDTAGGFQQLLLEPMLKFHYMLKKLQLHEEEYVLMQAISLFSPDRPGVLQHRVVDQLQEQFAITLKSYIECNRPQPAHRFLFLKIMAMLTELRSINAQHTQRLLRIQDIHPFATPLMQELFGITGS
# Procedure, shortened: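 Reporter HepG2 cells expressing PXR-Luc are cultured in charcoal-stripped FBS (5%), treated with compounds for 24 hr at 37 C, and assayed by ONE-Glo luminescence after 30 min at room temperature.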
# [8] = biological target: Acetylcholinesterase (Homo sapiens) (UniProt P22303); assay: Acetylcholinesterase (AChE) small molecule antagonists: colormetric cell-based qHTS assay (AID 1347395; calls by dose curve; note: nearly all actives have a fitted effect of over 30% in size)
# Sequence of Acetylcholinesterase (Homo sapiens) (P22303 whole entry, looked up): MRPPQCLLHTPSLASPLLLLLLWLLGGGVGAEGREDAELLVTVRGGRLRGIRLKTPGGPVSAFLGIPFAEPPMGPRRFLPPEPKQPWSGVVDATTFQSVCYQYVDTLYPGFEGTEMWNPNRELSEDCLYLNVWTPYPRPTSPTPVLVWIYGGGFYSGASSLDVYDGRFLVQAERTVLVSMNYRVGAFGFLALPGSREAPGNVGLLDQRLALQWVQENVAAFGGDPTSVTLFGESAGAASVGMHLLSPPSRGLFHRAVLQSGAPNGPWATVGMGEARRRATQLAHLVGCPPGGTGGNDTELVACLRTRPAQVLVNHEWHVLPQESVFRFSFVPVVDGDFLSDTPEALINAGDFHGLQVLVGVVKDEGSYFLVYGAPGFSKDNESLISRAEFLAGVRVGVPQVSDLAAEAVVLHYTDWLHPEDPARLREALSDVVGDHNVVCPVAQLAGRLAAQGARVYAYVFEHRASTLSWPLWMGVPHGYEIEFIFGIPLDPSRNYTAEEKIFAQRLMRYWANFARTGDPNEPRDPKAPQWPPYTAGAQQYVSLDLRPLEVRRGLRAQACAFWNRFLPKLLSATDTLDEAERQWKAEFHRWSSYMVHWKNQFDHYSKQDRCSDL
# Procedure, shortened: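 Endogenous AChE of human neuroblastoma SH-SY5Y cells was measured with an Ellman-type DTNB/acetylthiocholine mix. Compound pretreatment lasted 30 min at 37 C; substrate reaction ran 90 min at 37 C.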
# [9] = biological target: Acetylcholinesterase (Homo sapiens) (UniProt P22303); assay: Acetylcholinesterase (AChE) small molecule antagonists: enzyme-based qHTS assay (AID 1347397; calls by dose curve; note: nearly all actives have a fitted effect of over 55% in size); settings: Potency: AChE enzyme activity inhibition
# Procedure, shortened: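 Tox21 library chemicals are tested in qHTS format against recombinant human AChE. The enzyme, dispensed at 50 mU/mL, sits with compound for 30 min at room temperature. A DTNB–acetylthiocholine cocktail follows, and colour is read after 10 min.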
# [10] = biological target: Acetylcholinesterase (Homo sapiens) (UniProt P22303); assay: Acetylcholinesterase (AChE) small molecule antagonists: fluorescence cell-based qHTS assay (AID 1347398; calls by dose curve; note: nearly all actives have a fitted effect of over 50% in size); settings: Potency: AChE activity
# Procedure, shortened: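 Cellular AChE inhibition: SH-SY5Y cells treated with test chemical for 30 min at 37 C, then acetylthiocholine hydrolysis followed over 40 min at room temperature via thiocholine-reactive Thiolite Green fluorescence (490/520 nm).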
# [11] = biological target: Acetylcholinesterase (Homo sapiens) (UniProt P22303); assay: Acetylcholinesterase (AChE) small molecule antagonists: enzyme-based qHTS assay with human liver microsomes (AID 1347399; calls by dose curve; note: nearly all actives have a fitted effect of over 60% in size); settings: Potency: qHTS inhibition
# Procedure, shortened: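 Recombinant human AChE (50 mU/mL in the enzyme mix) and human liver microsomes (0.25 mg/mL final) were preincubated with compound and NADPH (0.25 mg/mL final) for 30 min at 37 C. Acetylthiocholine/DTNB was then added; thiocholine was read colorimetrically after 10 min at room temperature.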
# [12] = biological target: Cytochrome P450 2D6 (Homo sapiens) (UniProt P10635); assay: Cytochrome P450 Family 2 Subfamily D Member 6 (CYP2D6) small molecule antagonists: luciferase reporter qHTS assay (AID 1671196); note: nearly all actives have a fitted effect of over 50% in size; note: potency is the fitted concentration of half-maximal effect
# Procedure, shortened: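 Test chemicals meet CYP2D6 plus proluciferin substrate (10 min, RT); NADPH regenerating solution then drives turnover for 1 h. Detection reagent halts the reaction; luminescence measured after 20 min.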
# [13] = biological target: Cytochrome P450 2C9 (Homo sapiens) (UniProt P11712); assay: Cytochrome P450 Family 2 Subfamily C Member 9 (CYP2C9) small molecule antagonists: luciferase reporter qHTS assay (AID 1671198); note: nearly all actives have a fitted effect of over 50% in size; note: potency is the fitted concentration of half-maximal effect
# Sequence of Cytochrome P450 2C9 (Homo sapiens) (P11712 whole entry, looked up): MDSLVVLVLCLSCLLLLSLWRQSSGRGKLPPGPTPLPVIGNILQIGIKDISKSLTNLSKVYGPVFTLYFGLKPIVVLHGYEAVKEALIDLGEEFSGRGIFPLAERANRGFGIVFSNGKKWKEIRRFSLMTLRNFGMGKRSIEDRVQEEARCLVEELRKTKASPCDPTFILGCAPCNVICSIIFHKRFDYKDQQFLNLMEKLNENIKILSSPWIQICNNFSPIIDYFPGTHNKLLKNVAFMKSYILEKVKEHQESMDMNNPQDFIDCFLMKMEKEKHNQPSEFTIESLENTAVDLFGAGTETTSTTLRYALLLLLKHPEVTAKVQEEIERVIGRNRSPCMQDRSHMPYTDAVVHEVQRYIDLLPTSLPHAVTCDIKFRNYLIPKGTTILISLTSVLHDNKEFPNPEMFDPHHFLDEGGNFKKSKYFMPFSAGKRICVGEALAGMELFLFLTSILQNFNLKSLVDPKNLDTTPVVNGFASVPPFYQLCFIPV
# Procedure, shortened: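 CYP2C9 activity was measured with a P450-Glo proluciferin substrate. Enzyme–substrate mix was held with compound for 10 min at room temperature, then NADPH regeneration solution was added for 1 h at 37C. Luciferin product was read as luminescence.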
# [14] = biological target: Cytochrome P450 1A2 (Homo sapiens) (UniProt P05177); assay: Cytochrome P450 Family 1 Subfamily A Member 2 (CYP1A2) small molecule antagonists: luciferase reporter qHTS assay (AID 1671199); note: nearly all actives have a fitted effect of over 50% in size; note: potency is the fitted concentration of half-maximal effect
# Sequence of Cytochrome P450 1A2 (Homo sapiens) (P05177 whole entry, looked up): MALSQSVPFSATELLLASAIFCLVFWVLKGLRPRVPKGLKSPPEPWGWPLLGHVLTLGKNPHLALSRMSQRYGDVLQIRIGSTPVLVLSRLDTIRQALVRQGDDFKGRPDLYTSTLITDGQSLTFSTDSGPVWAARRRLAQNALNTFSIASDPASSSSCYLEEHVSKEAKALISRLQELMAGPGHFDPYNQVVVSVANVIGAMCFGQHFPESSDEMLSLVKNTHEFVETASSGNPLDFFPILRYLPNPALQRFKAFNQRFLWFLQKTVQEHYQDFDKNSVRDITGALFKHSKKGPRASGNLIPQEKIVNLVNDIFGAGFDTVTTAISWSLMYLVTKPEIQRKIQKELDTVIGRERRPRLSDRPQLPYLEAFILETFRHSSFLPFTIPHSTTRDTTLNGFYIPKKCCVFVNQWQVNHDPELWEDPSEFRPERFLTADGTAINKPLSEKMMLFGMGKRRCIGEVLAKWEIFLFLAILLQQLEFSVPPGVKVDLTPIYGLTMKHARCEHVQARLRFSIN
# Procedure, shortened: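 Steps: enzyme-substrate mix dispensed; test compounds and furafylline control pinned in; 10 min room temperature; NADPH regeneration solution added, 1 h; reaction stopped with luciferin detection reagent; luminescence read after 20 min.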
# [15] = biological target: Voltage-gated inwardly rectifying potassium channel KCNH2 (Homo sapiens) (UniProt Q12809); assay: Human Ether-a-go-go-Related Gene (hERG) channel small molecule antagonists: fluorescence cell-based qHTS assay (AID 1671200); note: nearly all actives have a fitted effect of over 50% in size; note: potency is the fitted concentration of half-maximal effect
# Sequence of Voltage-gated inwardly rectifying potassium channel KCNH2 (Homo sapiens) (Q12809 whole entry, looked up): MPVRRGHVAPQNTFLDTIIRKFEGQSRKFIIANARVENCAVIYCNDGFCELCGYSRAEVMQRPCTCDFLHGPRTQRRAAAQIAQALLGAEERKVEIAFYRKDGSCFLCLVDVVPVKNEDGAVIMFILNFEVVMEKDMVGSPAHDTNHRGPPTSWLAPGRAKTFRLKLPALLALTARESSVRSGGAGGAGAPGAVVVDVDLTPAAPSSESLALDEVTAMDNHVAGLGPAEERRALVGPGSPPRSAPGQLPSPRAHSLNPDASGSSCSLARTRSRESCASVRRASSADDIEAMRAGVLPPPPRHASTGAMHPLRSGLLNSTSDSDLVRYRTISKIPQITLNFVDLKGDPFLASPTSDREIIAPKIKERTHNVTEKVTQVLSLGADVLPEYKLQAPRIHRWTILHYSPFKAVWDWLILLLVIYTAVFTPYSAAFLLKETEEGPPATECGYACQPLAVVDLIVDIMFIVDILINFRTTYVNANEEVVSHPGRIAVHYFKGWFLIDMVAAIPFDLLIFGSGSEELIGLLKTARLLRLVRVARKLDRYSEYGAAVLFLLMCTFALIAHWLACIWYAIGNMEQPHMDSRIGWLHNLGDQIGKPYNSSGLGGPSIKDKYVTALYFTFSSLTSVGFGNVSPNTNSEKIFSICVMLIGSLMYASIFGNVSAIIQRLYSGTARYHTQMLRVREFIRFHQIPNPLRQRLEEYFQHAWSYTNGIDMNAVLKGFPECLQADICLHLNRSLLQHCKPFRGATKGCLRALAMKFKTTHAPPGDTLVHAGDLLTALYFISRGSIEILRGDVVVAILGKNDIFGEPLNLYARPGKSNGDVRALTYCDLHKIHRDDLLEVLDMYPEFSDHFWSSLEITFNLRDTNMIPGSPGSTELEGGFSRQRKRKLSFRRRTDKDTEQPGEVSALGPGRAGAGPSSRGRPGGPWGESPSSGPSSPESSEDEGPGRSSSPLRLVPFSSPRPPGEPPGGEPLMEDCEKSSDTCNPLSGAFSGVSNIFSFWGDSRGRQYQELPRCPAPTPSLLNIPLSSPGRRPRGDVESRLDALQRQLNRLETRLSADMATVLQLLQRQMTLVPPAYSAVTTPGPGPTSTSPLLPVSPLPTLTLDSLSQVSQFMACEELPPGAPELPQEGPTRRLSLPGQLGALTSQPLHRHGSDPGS
# Procedure, shortened: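 Quantitative HTS in hERG-U2OS cells: thallium entry through the channel reports activity, read as continuous 480/540 nm fluorescence over 2 min after stimulus addition.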
# [16] = biological target: Cytochrome P450 3A4 (Homo sapiens) (UniProt P08684); assay: Cytochrome P450 Family 3 Subfamily A Member 4 (CYP3A4) small molecule antagonists: luciferase reporter qHTS assay (AID 1671201); note: nearly all actives have a fitted effect of over 50% in size; note: potency is the fitted concentration of half-maximal effect
# Sequence of Cytochrome P450 3A4 (Homo sapiens) (P08684 whole entry, looked up): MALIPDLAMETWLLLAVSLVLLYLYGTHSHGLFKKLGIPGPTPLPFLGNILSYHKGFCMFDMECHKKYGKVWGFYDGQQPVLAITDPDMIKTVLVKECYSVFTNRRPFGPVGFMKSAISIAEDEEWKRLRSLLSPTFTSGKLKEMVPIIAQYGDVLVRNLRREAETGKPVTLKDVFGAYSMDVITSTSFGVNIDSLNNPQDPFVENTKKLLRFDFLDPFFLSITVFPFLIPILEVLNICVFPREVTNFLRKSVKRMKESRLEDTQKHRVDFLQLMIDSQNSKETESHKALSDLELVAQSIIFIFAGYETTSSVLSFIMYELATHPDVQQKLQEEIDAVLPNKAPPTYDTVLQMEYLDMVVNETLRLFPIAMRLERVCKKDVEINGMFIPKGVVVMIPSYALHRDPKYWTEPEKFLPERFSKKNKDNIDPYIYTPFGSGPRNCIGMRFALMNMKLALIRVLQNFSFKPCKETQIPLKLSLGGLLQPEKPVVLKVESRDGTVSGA
# Procedure, shortened: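 Inhibition of CYP3A4 is measured as loss of light: the enzyme converts a proluciferin substrate to luciferin, detected luminescently. Reaction ran 1 h at room temperature with NADPH regeneration after a 10 min compound preincubation.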
# [17] = biological target: Cytochrome P450 2C19 (Homo sapiens) (UniProt P33261); assay: Cytochrome P450 Family 2 Subfamily C Member 19 (CYP2C19) small molecule antagonists: luciferase reporter qHTS assay (AID 1671197); note: nearly all actives have a fitted effect of over 65% in size; note: potency is the fitted concentration of half-maximal effect
# Sequence of Cytochrome P450 2C19 (Homo sapiens) (P33261 whole entry, looked up): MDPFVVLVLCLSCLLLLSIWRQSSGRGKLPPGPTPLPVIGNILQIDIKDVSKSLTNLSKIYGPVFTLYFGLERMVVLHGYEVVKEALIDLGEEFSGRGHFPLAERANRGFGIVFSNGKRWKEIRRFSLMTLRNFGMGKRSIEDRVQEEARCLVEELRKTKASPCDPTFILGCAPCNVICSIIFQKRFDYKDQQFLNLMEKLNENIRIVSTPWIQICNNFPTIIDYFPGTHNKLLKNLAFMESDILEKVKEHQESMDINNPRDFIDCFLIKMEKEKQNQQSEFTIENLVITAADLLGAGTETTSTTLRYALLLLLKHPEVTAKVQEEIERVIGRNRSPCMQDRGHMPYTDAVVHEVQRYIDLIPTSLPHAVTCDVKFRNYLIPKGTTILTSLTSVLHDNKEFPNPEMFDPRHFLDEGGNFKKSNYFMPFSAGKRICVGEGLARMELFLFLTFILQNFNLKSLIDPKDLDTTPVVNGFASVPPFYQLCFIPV
# Procedure, shortened: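 P450-Glo CYP2C19 screening system; proluciferin substrate; DMSO compound stocks; 10 min RT preincubation; NADPH regeneration, 1 h at 37C; luciferin detection reagent, 20 min RT; luminescence as RLU.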
# [18] = biological target: Nuclear receptor subfamily 1 group I member 2 (Rattus norvegicus) (UniProt Q9R1A7); assay: Rat pregnane X receptor (rPXR) activation by small molecules, qHTS assay (AID 1346983); settings: rPXR luciferase reporter cells, One-Glo luminescence, 24 h; max activation: hits give high values; note: nearly all actives have a fitted effect of over 20% in size
# Procedure, shortened: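 Cell-based rPXR luciferase reporter assay, 2,000 cells per well, rested 5hr at 37 C before compound addition in DMSO, then 24 hr at 37 C. One-Glo reagent was added and luminescence read after 30 min at room temperature.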
# [19] = biological target: Nuclear receptor subfamily 1 group I member 2 (Homo sapiens) (UniProt O75469); assay: CYP3A4 induction through human pregnane X receptor (PXR) by small molecules, qHTS assay (AID 1346984); note: nearly all actives have a fitted effect of over 40% in size
# Procedure, shortened: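 Induction measured in HepG2-based DPX-2 cells co-expressing human PXR and a CYP3A4 promoter-driven luciferase. After a 24-hour compound exposure, cells received CYP3A4 luciferin substrate at 3uM final for 3 hours, and light output was then recorded.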
# [20] = biological target: Nuclear receptor subfamily 1 group I member 2 (Homo sapiens) (UniProt O75469); assay: Human pregnane X receptor (PXR) activation by small molecules, qHTS assay (AID 1346985); note: nearly all actives have a fitted effect of over 40% in size
# Procedure, shortened: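 DPX-2 cells (HepG2 co-transfected with a PXR response element and a CYP3A4-promoter luciferase construct) were seeded at 2,000 per well, rested 5 hr at 37C, then exposed to DMSO-dissolved compounds for 24 hr. Activation was read as luciferase luminescence.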
SMILES,Potency [1],Potency [2],Potency [3],Potency [4],Potency [5],Potency [6],Potency [7],Potency [8],Potency [9],Potency [10],Potency [11],Potency [12],Potency [13],Potency [14],Potency [15],Potency [16],Potency [17],max activation [18],Potency [19],Potency [20]
c1ccoc1,inactive,inactive,inactive,inactive,inactive,inactive,inactive,inactive,inactive,inactive,inactive,inactive,inactive,inactive,inactive,inactive,,,,
O=C(NC(=O)c1c(F)cccc1F)Nc1ccc(OC(F)(F)C(F)OC(F)(F)F)c(Cl)c1 (centres undefined),inactive,inactive,inactive,inactive,inactive,inactive,inactive,inactive,inactive,inactive,inactive,inactive,19.5 µM (active),,inactive,inactive,inactive,,,
ClC=C(Cl)Cl,inactive,inactive,inactive,inactive,inactive,inactive,inactive,,inactive,inactive,,inactive,,inactive,inactive,inactive,inactive,-0.508%,inactive,inactive
O=C1NCN(c2ccccc2)C12CCN(CCCOc1ccc(F)cc1)CC2,6.01 µM (active),6.68 µM (active),inactive,26.6 µM (active),inactive,7.5 µM (active),5.96 µM (active),,inactive,inactive,inactive,0.347 µM (active),inactive,inactive,0.601 µM (active),inactive,inactive,-0.12%,inactive,inactive
Nc1nc(N)nc(N)n1,inactive,inactive,inactive,inactive,inactive,inactive,inactive,inactive,inactive,inactive,inactive,inactive,inactive,31.8 µM (active),inactive,inactive,,,,
O=Cc1ccc(Cl)cc1Cl,inactive,inactive,inactive,inactive,inactive,inactive,inactive,inactive,inactive,inactive,inactive,inactive,inactive,inactive,inactive,inactive,inactive,,,
Cn1cc[n+](C)c1 (tested in a mixture with another compound),inactive,inactive,inactive,inactive,inactive,inactive,inactive,,inactive,inactive,inactive,inactive,,inactive,inactive,inactive,,,,
O=C(CBr)Nc1ccc(Cl)cc1C(=O)c1ccccc1F,inactive,inactive,inactive,inactive,inactive,inactive,,inactive,inactive,inactive,,inactive,,13.8 µM (active),inactive,inactive,1.95 µM (active),,,
c1ccc(C2CC2)c(OCC2=NCCN2)c1,inactive,inactive,inactive,inactive,inactive,inactive,inactive,,inactive,inactive,inactive,4.36 µM (active),,,inactive,inactive,inactive,,,
O=[N+]([O-])c1ccccc1CCl,inactive,inactive,inactive,inactive,inactive,inactive,0.0039 µM (active),inactive,inactive,inactive,,,,,inactive,inactive,,,,
CC(C)(Cl)[N+](=O)[O-],inactive,inactive,inactive,inactive,inactive,inactive,,inactive,inactive,inactive,,inactive,,,inactive,inactive,89.8 µM (active),,,
O=C(NCc1cccnc1)Nc1ccc([N+](=O)[O-])cc1,inactive,inactive,inactive,inactive,inactive,inactive,inactive,,inactive,inactive,,35.6 µM (active),5.03 µM (active),17.8 µM (active),inactive,0.796 µM (active),2 µM (active),,,
CCC(Cl)CCl (centres undefined),inactive,inactive,inactive,inactive,inactive,inactive,inactive,inactive,inactive,inactive,,inactive,inactive,inactive,inactive,inactive,,,,
O=C1C(Cl)C(CCl)CN1c1cccc(C(F)(F)F)c1 (centres undefined),inactive,inactive,inactive,inactive,inactive,inactive,24.3 µM (active),,inactive,inactive,,,inactive,1 µM (active),,inactive,,,,
CCC(Br)(CC)C(=O)NC(N)=O,inactive,inactive,inactive,inactive,inactive,inactive,inactive,inactive,inactive,inactive,,,inactive,inactive,inactive,inactive,inactive,,,
CCCCN=C=O,inactive,inactive,inactive,inactive,inactive,inactive,inactive,,inactive,inactive,inactive,,inactive,,inactive,inactive,35.2 µM (active),,,
